Assay results from article PMC4336329 (PLoS ONE, 2015).
Out of some 310,000 compounds screened, about 14,000 (4.5%) showed an effect of 50% or more. Effects have a minus sign here. The list comes from a sample in which strong results are over-represented; it also holds similar structures and randomly drawn compounds.
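Also: peak tail current of the secondary pulse compared with the same well before compound.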

Each molecule was assayed against human ether-à-go-go-related gene (hERG) potassium channel (human, UniProt Q12809) (assay: primary screen, population patch clamp on CHO cells stably expressing hERG; higher = less effect of the substance).
Chain of human ether-à-go-go-related gene (hERG) potassium channel (Q12809 whole entry, looked up): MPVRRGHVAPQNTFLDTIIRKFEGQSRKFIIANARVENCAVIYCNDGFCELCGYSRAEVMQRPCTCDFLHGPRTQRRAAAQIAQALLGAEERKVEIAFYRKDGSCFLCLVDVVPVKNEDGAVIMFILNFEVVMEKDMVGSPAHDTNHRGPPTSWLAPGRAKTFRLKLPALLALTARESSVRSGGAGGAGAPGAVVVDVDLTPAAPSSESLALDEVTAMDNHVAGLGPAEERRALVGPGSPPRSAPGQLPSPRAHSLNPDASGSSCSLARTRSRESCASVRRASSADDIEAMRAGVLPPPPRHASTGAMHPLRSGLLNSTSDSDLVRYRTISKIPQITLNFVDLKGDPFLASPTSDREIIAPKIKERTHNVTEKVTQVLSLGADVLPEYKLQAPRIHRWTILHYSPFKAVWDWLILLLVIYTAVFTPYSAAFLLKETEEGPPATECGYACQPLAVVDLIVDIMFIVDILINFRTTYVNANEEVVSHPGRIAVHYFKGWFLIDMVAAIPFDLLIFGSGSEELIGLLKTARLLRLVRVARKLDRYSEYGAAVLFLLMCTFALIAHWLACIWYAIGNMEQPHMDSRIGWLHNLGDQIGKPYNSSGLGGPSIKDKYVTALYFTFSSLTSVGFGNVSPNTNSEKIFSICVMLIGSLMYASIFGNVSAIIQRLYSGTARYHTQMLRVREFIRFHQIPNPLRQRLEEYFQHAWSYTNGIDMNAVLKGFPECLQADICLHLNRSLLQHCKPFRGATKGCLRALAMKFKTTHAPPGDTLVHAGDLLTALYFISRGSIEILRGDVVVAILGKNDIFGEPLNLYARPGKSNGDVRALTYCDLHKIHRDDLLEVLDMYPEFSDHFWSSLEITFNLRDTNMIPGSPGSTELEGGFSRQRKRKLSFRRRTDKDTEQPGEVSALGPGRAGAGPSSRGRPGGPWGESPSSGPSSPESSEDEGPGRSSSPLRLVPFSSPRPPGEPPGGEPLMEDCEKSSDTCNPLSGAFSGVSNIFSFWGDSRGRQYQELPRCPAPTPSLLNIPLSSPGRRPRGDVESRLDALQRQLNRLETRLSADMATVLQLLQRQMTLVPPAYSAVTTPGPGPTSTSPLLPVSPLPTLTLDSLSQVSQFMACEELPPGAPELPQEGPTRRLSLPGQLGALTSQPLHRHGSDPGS
In the case of `CC(=O)Oc1ccc2c(=O)c(-c3ccccc3)c(C)oc2c1`, the “hERG current change (%, negative = inhibition) at 10uM” value is reported as 16.2%.
`COc1ccc(/C=C(\NC(=O)c2ccc(C)cc2)C(=O)N2CCCCC2)cc1` was tested, and the “hERG current change (%, negative = inhibition) at 10uM” value was -55.2%.
In the case of `Cc1ccc(-n2c(=O)c3c4c(sc3n(Cc3cc(=O)n5ccccc5n3)c2=O)CCC4)cc1C`, the “hERG current change (%, negative = inhibition) at 10uM” value is reported as -69.1%.
In the case of `S=C(Nc1ccccc1Cl)N(CCCN1CCOCC1)Cc1ccco1`, the “hERG current change (%, negative = inhibition) at 10uM” value is reported as 0.554%.
`c1ccc(-c2cn(C[C@H]3CC[C@@H]([C@@H]4CC[C@H](Cn5cc(-c6ccccn6)nn5)O4)O3)nn2)nc1` was tested, and the “hERG current change (%, negative = inhibition) at 10uM” value was -6.73%.
With `N=c1n(CCOc2ccccc2)c2ccccc2n1CCN1CCOCC1` the “hERG current change (%, negative = inhibition) at 10uM” value was -42.9%.
With `Cc1cc2c(sc3c(C)ccc(C)c32)c(C)n1.Cl` the “hERG current change (%, negative = inhibition) at 10uM” value was 3.48%.
`O=c1c(-c2ccnn2-c2ccc(F)cc2)cnc2n1CCS2` was tested, and the “hERG current change (%, negative = inhibition) at 10uM” value was 19.9%.
In the case of `CCCCN(CC)Cc1ccc(CNC(=O)Nc2ccccc2)o1`, the “hERG current change (%, negative = inhibition) at 10uM” value is reported as -9.65%.
`O=C(Nc1cc(Cl)ccc1-n1cncn1)c1ccc(F)c(S(=O)(=O)N2CCOCC2)c1` was tested, and the “hERG current change (%, negative = inhibition) at 10uM” value was -44.6%.
With `CC(C)=C1C2CCC1C(C(=O)Nc1cc(C)cc(C)c1)C2C(=O)O` (stereo not drawn) the “hERG current change (%, negative = inhibition) at 10uM” value was 14%.
With `O=C(COc1ccc(S(=O)(=O)N2CCOCC2)cc1)Nc1cccc([N+](=O)[O-])c1` the “hERG current change (%, negative = inhibition) at 10uM” value was -39%.
In the case of `CC(Oc1ccc2c(-c3ccccc3)cc(=O)oc2c1)C(=O)N[C@H](Cc1c[nH]c2ccccc12)C(=O)O` (stereo partly drawn), the “hERG current change (%, negative = inhibition) at 10uM” value is reported as 7.48%.
In the case of `CCOC(=O)/C=C/c1cnn(-c2ccccc2)c1`, the “hERG current change (%, negative = inhibition) at 10uM” value is reported as 3%.
For `O=C(CSc1nc2ccccc2c(=O)n1-c1ccccc1)NCc1ccc2c(c1)OCO2`, the “hERG current change (%, negative = inhibition) at 10uM” value was 3.23%.
In the case of `CC(C)N1CCC(N2CCN(C3CCCCC3)CC2CCO)CC1` (stereo not drawn), the “hERG current change (%, negative = inhibition) at 10uM” value is reported as 18.9%.
`COc1ccc2cc(CCNC(=O)C(C)C)c(=O)[nH]c2c1` was tested, and the “hERG current change (%, negative = inhibition) at 10uM” value was 13.4%.
`CC(NC(=O)CCC(=O)NCc1ccc(F)cc1)c1ccccc1` (stereo not drawn) was tested, and the “hERG current change (%, negative = inhibition) at 10uM” value was 13.3%.
In the case of `CS(=O)(=O)N(CC(=O)NCc1ccc2c(c1)OCO2)c1ccccc1`, the “hERG current change (%, negative = inhibition) at 10uM” value is reported as 6.97%.
With `COc1ccc(F)cc1C(=O)C1CCCN(C(=O)CCc2ccccn2)C1` (stereo not drawn) the “hERG current change (%, negative = inhibition) at 10uM” value was 2.48%.
For `CCO[C@H]1OC(C(=O)O)=C[C@@H](c2cn(C(C)=O)c3ccccc23)[C@@H]1CCCO`, the “hERG current change (%, negative = inhibition) at 10uM” value was 18.2%.
In the case of `Cc1cccc(NC(=O)Cc2c(F)cccc2Cl)n1`, the “hERG current change (%, negative = inhibition) at 10uM” value is reported as 5.01%.
With `Clc1ccc(CN2CCCCCC2)cc1Cl` the “hERG current change (%, negative = inhibition) at 10uM” value was -7.66%.
`COc1ccc(OC)c(N=c2oc3cc(O)ccc3cc2C(N)=O)c1` was tested, and the “hERG current change (%, negative = inhibition) at 10uM” value was 3.97%.
In the case of `O=c1[nH]c(CN2CCNCC2)nc2ccccc12`, the “hERG current change (%, negative = inhibition) at 10uM” value is reported as -23.4%.
For `OC1(c2cccc(C(F)(F)F)c2)CCN(Cc2nc(-c3cnccn3)no2)CC1`, the “hERG current change (%, negative = inhibition) at 10uM” value was -0.399%.
With `Cc1ccc(C(=O)NC(C)C2CC3CCC2C3)cc1` (stereo not drawn) the “hERG current change (%, negative = inhibition) at 10uM” value was 19.1%.
`CCOc1ccc(S(=O)(=O)Nc2cccc(C(=O)N(C)Cc3cccc(OC)c3OC)c2)cc1` was tested, and the “hERG current change (%, negative = inhibition) at 10uM” value was -11.6%.
For `Cc1c(NS(=O)(=O)c2cccc(C(=O)NCc3ccncc3)c2)c(=O)n(-c2ccccc2)n1C`, the “hERG current change (%, negative = inhibition) at 10uM” value was 6.38%.
For `Cc1ccc2nc3c(c(Nc4ccc(O)cc4)c2c1)CCC3.Cl`, the “hERG current change (%, negative = inhibition) at 10uM” value was -21.2%.
In the case of `Cn1cccc1/C=C1\SC(=S)N(CC(=O)O)C1=O`, the “hERG current change (%, negative = inhibition) at 10uM” value is reported as 1.83%.
With `COc1ccc(N2C(=O)C3CCCN3C2c2cc(OC)c(OC)cc2OC)cc1` (stereo not drawn) the “hERG current change (%, negative = inhibition) at 10uM” value was -4.23%.
For `COc1cccc(NC(=O)Nc2ccccc2C(N)=O)c1`, the “hERG current change (%, negative = inhibition) at 10uM” value was 1.99%.
`CCCCN(C(=O)c1ccc(Cl)cc1)C1CC2CCC(C1)N2C.Cl` (stereo not drawn) was tested, and the “hERG current change (%, negative = inhibition) at 10uM” value was -47.4%.
`CC(=N)C1=C(O)CC(C)(C)CC1=O` was tested, and the “hERG current change (%, negative = inhibition) at 10uM” value was 1.84%.
For `Cc1ccc(S(=O)(=O)N/N=C/c2ccc(OS(=O)(=O)c3ccc(C)c([N+](=O)[O-])c3)cc2)cc1`, the “hERG current change (%, negative = inhibition) at 10uM” value was 7.76%.
In the case of `O=C(CCc1ccccn1)N1CCCC(N2CCN(c3cccc(C(F)(F)F)c3)CC2)C1` (stereo not drawn), the “hERG current change (%, negative = inhibition) at 10uM” value is reported as -68.2%.
With `CC(=O)NCC(=O)OC(C)C(=O)Nc1ccc(C(C)=O)cc1` (stereo not drawn) the “hERG current change (%, negative = inhibition) at 10uM” value was -10.4%.
In the case of `COCCNC(=O)CN(C(=O)CCC(=O)Nc1ccccn1)c1ccc(F)c(Cl)c1`, the “hERG current change (%, negative = inhibition) at 10uM” value is reported as 4.59%.
In the case of `Cc1cccc2cc(CN(CCc3ccccc3)C(=O)N3CCOCC3)c3nnnn3c12`, the “hERG current change (%, negative = inhibition) at 10uM” value is reported as 12.5%.
`COc1ccc(/C=N/n2cncn2)cc1Cn1nc(C)c([N+](=O)[O-])c1C` was tested, and the “hERG current change (%, negative = inhibition) at 10uM” value was -53.6%.
For `COc1ccc2c(c1)[nH]c1c(=O)n(/N=C/c3ccc(OC)c(CN4CCCC4)c3)cnc12`, the “hERG current change (%, negative = inhibition) at 10uM” value was -71.1%.
With `COCC(C)OC(=O)c1c(N)n(CCCN2CCOCC2)c2nc3ccccc3nc12` (stereo not drawn) the “hERG current change (%, negative = inhibition) at 10uM” value was -9.69%.
With `CCOc1ccc(Br)cc1C(=S)N1CCCC1` the “hERG current change (%, negative = inhibition) at 10uM” value was 9.29%.
With `COc1ccccc1N1CCN(CCN(C(=O)C2CCCCC2)c2ccccn2)CC1.O=C(O)/C=C\C(=O)O` the “hERG current change (%, negative = inhibition) at 10uM” value was -27.4%.
For `O=C(CN1C(=O)NC2(CCCCCCC2)C1=O)NCc1cccs1`, the “hERG current change (%, negative = inhibition) at 10uM” value was 7.8%.
In the case of `O=c1c(C=NCCCn2ccnc2)c(-c2ccccc2)[nH]n1-c1nc2ccccc2s1`, the “hERG current change (%, negative = inhibition) at 10uM” value is reported as -71.4%.
For `CN(CC(=O)Nc1ccccc1Br)C(=O)c1ccc(-c2ccc(Cl)cc2)o1`, the “hERG current change (%, negative = inhibition) at 10uM” value was 5.51%.
With `CC(C)N1CCc2c(sc(NC(=O)C3CCCCC3)c2C(N)=O)C1.Cl` the “hERG current change (%, negative = inhibition) at 10uM” value was -21.7%.
For `O=C(/C=C/c1ccc(Cl)cc1)N1CCN(c2ccc(Cl)cc2[N+](=O)[O-])CC1`, the “hERG current change (%, negative = inhibition) at 10uM” value was -92.9%.
In the case of `N#Cc1cccc(C(=O)N(CCc2ccccc2)Cc2cccs2)c1`, the “hERG current change (%, negative = inhibition) at 10uM” value is reported as -53.3%.
In the case of `CSCCC(=O)N1CCC(n2nccc2NC(=O)CCCc2ccccc2)CC1`, the “hERG current change (%, negative = inhibition) at 10uM” value is reported as -5.8%.
`FC(F)(F)c1cccc(NC(=S)N2CCN(c3cccc(C(F)(F)F)c3)CC2)c1` was tested, and the “hERG current change (%, negative = inhibition) at 10uM” value was 16.6%.
For `O=C(CCN1CCN(c2ccccc2)CC1)c1ccc(Br)cc1`, the “hERG current change (%, negative = inhibition) at 10uM” value was -55.1%.
With `COc1ccc(C(=O)N2CCN(c3ccc(C)cc3C)CC2)cc1OC` the “hERG current change (%, negative = inhibition) at 10uM” value was -68.5%.
For `Cc1cc(C)n(-c2cc(N3CCN(C(=O)c4ccc(C(C)(C)C)cc4)CC3)ccc2[N+](=O)[O-])n1`, the “hERG current change (%, negative = inhibition) at 10uM” value was -34.4%.
With `CN(CC(=O)NCCc1ccc(F)cc1)Cc1ccccc1` the “hERG current change (%, negative = inhibition) at 10uM” value was -2.73%.
